Measurements as given in PubChem BioAssay AID504690 (Sanford-Burnham Center for Chemical Genomics, 2011).
The campaign covered roughly 350,000 compounds. About 2,700 (0.77%) were called active. Only a selection was taken, and actives are over-represented in it overall. Unmarked numbers belong to inactive results.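 The calls were made as follows: active = inhibition reaching at least a set limit at 20 µM in the primary screen (cut at about 59% in these data); inactive = the rest.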

These compounds were tested on glucose-6-phosphate dehydrogenase-6-phosphogluconolactonase (Plasmodium falciparum 3D7) (assay: inhibition of malaria parasite G6PD (PfGluPho) – biochemical, fluorescence intensity, uHTS, primary screen (AID 504690;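 also: 0% = DMSO wells with substrate and 100% = DMSO wells lacking glucose-6-phosphate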)). Settings: PfGluPho enzyme, NADPH resazurin-diaphorase fluorescence; at 20 µM; active compounds read high.
`CCN(CCCCOC(=O)c1ccc(OC)c(OC)c1)C(C)Cc1ccc(OC)cc1` (configuration not stated) gave an inhibition of -1.86%. `COc1ccc(Cc2n[nH]c(=S)n2NC(=O)Nc2ccc(C)cc2)cc1` gave an inhibition of 15.8%. With `CC1=C/C(=N\OS(=O)(=O)c2ccccc2)C=CC1=O` the inhibition was 116% (active). Work on `Cc1noc(C)c1C(=O)OC(C)C(=O)Nc1ccc2c(c1)OCO2` (configuration not stated) yielded an inhibition of 7.92%. With `CC(C)[C@H](NC(=O)N1CCn2c1nc1ccccc12)C(=O)NCc1ccc2c(c1)OCO2` the inhibition was 20.7%. `CN(Cc1nc(-c2cnccn2)no1)Cc1n[nH]c2c1CCCCC2` was tested, and the inhibition was -10.5%. Compound `Cc1ccc(-n2c(-c3ccc(Cl)cc3)n[nH]c2=S)cc1` has an inhibition of 39.8%. `CCOC(=O)Cn1nnnc1C` showed an inhibition of -8.58%. With `COc1ccc2cc(-c3[nH]ncc3CNCCn3nc(C)cc3C)ccc2c1` the inhibition was -4.25%. `COc1ccc(CCn2c(NN=C3CCCC3)nc3c2c(=O)[nH]c(=O)n3C)cc1` was tested, and the inhibition was 77.3% (active). `CC1(OC(=O)CCc2ccccc2)C(=O)C=C2C=C(c3ccc(C#N)cc3)N(CCc3ccccn3)C=C2C1=O` (configuration not stated) was tested, and the inhibition was 44.1%. For `COc1ccccc1C(=O)N/C(=C/c1ccco1)C(=O)Nc1ccc(C(=O)O)cc1`, the inhibition was 7.16%. With `CC(C)C[C@@H](NC(=O)[C@H]1CCCN1C(=O)Cc1ccccc1)C(N)=O` the inhibition was -7.04%. With `FC(F)(F)c1cccc(-c2cc3ccccc3nc2N2CCCC2)c1` the inhibition was 13.8%. For `CCCCN(C(=O)c1ccc(S(=O)(=O)N2CCOCC2)cc1)C1CCS(=O)(=O)C1` (configuration not stated), the inhibition was -2.48%. In the case of `Cn1c(CCC(=O)OCC(=O)NCc2ccccc2Cl)nc(=O)c2ccccc21`, the inhibition is reported as 60.9% (active). In the case of `Cc1cccc(N2CCC(NCc3c(C(=O)N4CCCCC4)nc4c(C)cccn34)CC2)c1`, the inhibition is reported as -3.68%. `c1ccc2cc3c(NCCN4CCOCC4)ccnc3cc2c1` gave an inhibition of 6.78%. For `Cc1cccc(C)c1NC(=O)CNC(=O)c1c(C)nn(-c2ccccc2)c1C`, the inhibition was -4.32%. `COc1ccc(OCc2n[nH]c(=S)n2N)cc1` was tested, and the inhibition was 71.3% (active). `COc1ccc(C(=O)Nc2sc(C)c(C)c2CN2CCOCC2)cc1` was tested, and the inhibition was 3.12%. `O=[N+]([O-])c1ccc(C=Nc2ccc(Cl)cc2Cl)s1` was tested, and the inhibition was 76.4% (active). `O=c1c2ccccc2nnn1CSc1nc2sc3c(c2c(=O)n1CC1CCCO1)CCC3` (configuration not stated) gave an inhibition of 13.2%. `COc1cc(OC)c(C(=O)Nc2ccccc2-c2ccccc2)cc1OC` was tested, and the inhibition was 6.28%. With `CC(C)C[C@H](NC(=O)N1CCn2c1nc1ccccc12)C(=O)NC1CC1` the inhibition was -6.34%. `CCCCOP(=O)(c1ccc(N(C)C)cc1)C(O)c1cc(OC)ccc1OC` (configuration not stated) gave an inhibition of 10.8%. In the case of `O=C1Nc2cc(C(=O)N3CCC(N4CCCCC4)CC3)ccc2S/C1=C\c1ccccc1`, the inhibition is reported as -9.66%. `O=C(NCc1cccc(CNC(=O)Nc2cccc(O)c2)c1)Nc1cccc(O)c1` gave an inhibition of 11%. For `O=C(CSc1nnc(CN2CCCC2)n1-c1ccc(F)cc1)c1ccc2c(c1)OCO2`, the inhibition was 8.99%. `COc1cccc(N2CCN(c3ccc4nnc(CCC(=O)N5CCN(C)CC5)n4n3)CC2)c1` gave an inhibition of 6.62%. Compound `Fc1ccc(/C=N/n2c(COc3ccccc3)n[nH]c2=S)cc1` has an inhibition of 27.2%. `CCCCn1nc(C(=O)Nc2ccc(S(=O)(=O)Nc3ncccn3)cc2)c2ccccc2c1=O` showed an inhibition of -8.76%. With `CCOC(=O)N1CCN(Cc2nc(Cc3cccc(C(F)(F)F)c3)no2)CC1` the inhibition was -8.4%. `O=c1[nH]nc(Cc2ccccn2)c2ccccc12` gave an inhibition of 1.12%. `CCN(C(=O)COC(=O)CCC(=O)c1cccs1)C1CCCCC1` gave an inhibition of -5.84%. `Cc1ccc(S(=O)(=O)N2CCN(C(=O)CSc3cc(C)ccc3C)CC2)c(C)c1` showed an inhibition of 13.7%. In the case of `CCc1ccc2oc(-c3ccc(N)cc3)nc2c1`, the inhibition is reported as 16.4%. `CN(CC(=O)Nc1cccc2c1CCCC2)S(=O)(=O)c1ccc(Cl)cc1` gave an inhibition of 6.22%. With `COc1ccc(Cl)cc1NC(=O)CN(C)C(=O)CCCc1c[nH]c2ccccc12` the inhibition was 78.4% (active). For `N/C(=N\OC(=O)CCn1cccc(C(F)(F)F)c1=O)c1ccc(OC(F)(F)F)cc1`, the inhibition was -3.22%. With `Cc1ccc(-c2cn3cc(C)ccc3n2)cc1` the inhibition was 104% (active). For `COCCNC(=S)Nc1cc(S(=O)(=O)N2CCOCC2)ccc1N1CCCCC1`, the inhibition was 76.4% (active). `O=C(CCN1C(=O)COc2ccccc21)NCCCN1CCN(c2ccc(F)cc2)CC1` showed an inhibition of -3.8%. Work on `CC12CCCCC1=CC(=O)CC2` (configuration not stated) yielded an inhibition of 10.3%. `CCN1CCCC1CNC(=O)c1ccc2c(c1)NC(=O)/C(=C\c1ccccc1F)S2` (configuration not stated) was tested, and the inhibition was 127% (active). For `CS(=O)(=O)Nc1cccc(-c2cn3ccccc3n2)c1`, the inhibition was -10.9%. With `CN(C)N(C)C(=O)C(O)(c1ccccc1)c1ccccc1` the inhibition was -19.5%. In the case of `CCOc1c2ccc(C(=O)NCc3ccc(OC(F)(F)F)cc3)cc2nn1C`, the inhibition is reported as 1.65%. `COC(=O)c1ccc(N2CCOCC2)c(NC(=O)c2ccc3c(c2)OCCO3)c1` showed an inhibition of 9.1%. For `CCSc1nnc(NC(=O)c2ccc(C)cc2)s1`, the inhibition was 92.9% (active). `O=C(Nc1nncs1)c1cccc(S(=O)(=O)N2CCCCC2)c1` showed an inhibition of -40.8%. With `CC(OC(=O)CCc1nc(=O)c2ccccc2n1C)C(=O)NCc1ccc2c(c1)OCO2` (configuration not stated) the inhibition was 5.1%. `Clc1ccc(Nc2ccc3ccccc3n2)cc1` gave an inhibition of 31.9%. Compound `O=C(COc1ccccc1)Nc1ccc(F)cc1` has an inhibition of -2.38%. In the case of `O=C(Cc1ccsc1)N1CCN(S(=O)(=O)c2cc(C(F)(F)F)cc(C(F)(F)F)c2)CC1`, the inhibition is reported as 9.01%. With `O=C(COc1ccc([N+](=O)[O-])cc1Cl)Nc1ccc2[nH]c(=O)[nH]c2c1` the inhibition was 13.1%. With `CC[C@]12c3[nH]c4cc(CCC(=O)N(C)C)ccc4c3CCN1C(=O)[C@@H](CC(=O)NCC13CC4CC(CC(C4)C1)C3)C[C@@H]2C(=O)N1CCN(C(=O)C2CC2)CC1` the inhibition was 0.29%. `COc1c(O)cccc1-c1nnn(CCC(=O)OCC(=O)c2ccccc2)n1` gave an inhibition of 6.47%. Compound `CCn1nc(NC(=O)c2ccco2)c2cc3ccc(C)cc3nc21` has an inhibition of 6.85%. With `CCC[C@H]1CCCC/C=C\CCCC(=O)OCCN1C(=O)OC(C)(C)C` the inhibition was -3.27%. `C=CCc1cccc(/C=N/NC(=O)COc2ccc(-n3cnnn3)cc2)c1O` showed an inhibition of -10.4%. Work on `O=C(Nc1nnc(-c2ccccc2)o1)c1cccc(S(=O)(=O)N2CCOCC2)c1` yielded an inhibition of 0.98%. In the case of `O=C(NCC1CCCO1)c1cc2c(s1)CCCC2` (configuration not stated), the inhibition is reported as 14%. In the case of `CCOC(=O)Cc1ncccc1C(=O)Nc1ccc(OC(F)(F)F)cc1`, the inhibition is reported as -20.5%. `C=C1c2cccc(OC)c2O[C@H](C(=O)OCC)[C@@H]1CCCCCC` was tested, and the inhibition was 77.8% (active). Compound `O=C(NC(=O)c1cc(OCC(F)(F)F)ccc1OCC(F)(F)F)Nc1ccccc1` has an inhibition of 15.2%. Work on `C=C(C)CNC(=S)N/N=C/c1ccccc1OCC(=O)O` yielded an inhibition of 3.17%. For `CCc1cc(C(N)=O)c(NC(=O)c2ccc(OC)cc2)s1`, the inhibition was 63.8% (active). In the case of `CCC(C)NCCOCCOc1ccc(Br)cc1C` (configuration not stated), the inhibition is reported as -3.69%. `O=C(O)C1CCCCC1C(=O)N1CCN(S(=O)(=O)c2ccc(F)cc2)CC1` (configuration not stated) gave an inhibition of -3.01%. In the case of `O=C(Nc1ccc(OC(F)(F)F)cc1)c1ccc2c(c1)no[n+]2[O-]`, the inhibition is reported as 69.8% (active). `O=C(COC(=O)Cc1ccc(Cl)cc1Cl)NCc1ccco1` gave an inhibition of -17.6%. With `Cc1cc(OCC(=O)Nc2nccs2)c2c(C)c(C)c(=O)oc2c1` the inhibition was 0.15%. `CC(=O)Nc1sc2c(c1C(c1cccc(F)c1)N1CCN(CCO)CC1)CCCC2` (configuration not stated) showed an inhibition of 7.18%. `C#CCOCCOCCOCCNc1nc(N2CCN(C(=O)CCCCCCCCCCNC(=O)[C@H]([C@@H](C)CC)n3cc(CCCCN=C(N)N)nn3)CC2)nc(N2CCN(C(=O)CCCCCCCCCCNC(=O)[C@H](CO)n3cc(CCCSC)nn3)CC2)n1` gave an inhibition of 44.4%. In the case of `NC(=O)c1c(Nc2nc3c(F)cccc3s2)sc2c1CCCC2`, the inhibition is reported as 63.4% (active). `CN1CCN(NC(=O)c2ccc(S(=O)(=O)N3CCCCCC3)cc2)CC1` gave an inhibition of 5.23%. For `Cc1cccc(C)c1NC(=O)c1ccc(CN2CCc3ccccc3C2)cc1`, the inhibition was 4.01%. `Cc1ccc(OS(=O)(=O)c2ccc(-c3csc(C)n3)s2)c(C)c1` showed an inhibition of 17.7%. In the case of `Cc1ccc(-c2cc(C(=O)NCc3cn(C)nc3C)c3cc(Br)ccc3n2)cc1`, the inhibition is reported as 3.11%. `CCN(c1ccc2c(c1)OCO2)S(=O)(=O)c1cc(Br)cc2c1N(C(=O)C1CC1)CC2` showed an inhibition of 32.5%. In the case of `NC(=O)CN1CCCC1c1ccc2c(c1)OCCO2` (configuration not stated), the inhibition is reported as 7.24%. `COc1ccc(-c2c(C)cc3oc(=O)cc(-c4ccccc4)c3c2C)cc1C=O` showed an inhibition of 1.07%. Compound `CCCNc1c(N)c(=O)c1=O` has an inhibition of -14.2%. In the case of `CCOc1ccccc1/C=N/NC(=O)CNC(=O)COc1ccccc1`, the inhibition is reported as 120% (active). For `COc1cccc(C(=O)Nc2nnc(S(=O)(=O)N3CCOCC3)s2)c1`, the inhibition was 97.7% (active). Compound `CC1CCC(CN2CCN=C2N(C)C)CC1` (configuration not stated) has an inhibition of -9.19%. Work on `COCC(=O)Nc1c(I)c(C(=O)NCC(O)CO)c(I)c(C(=O)N(C)CC(O)CO)c1I` (configuration not stated) yielded an inhibition of -11%. Work on `CCOC(=O)Cn1c2c(c(-c3ccccc3OC)cc1=O)CCCC2` yielded an inhibition of 10.3%. With `Cc1ccc2c(c1)NCC(C(=O)NC1CCC(C)CC1)O2` (configuration not stated) the inhibition was 18.8%. For `CCOC(=O)C1=C(c2ccc(OC)cc2)C(=O)c2ccccc2C1=O`, the inhibition was 101% (active). `CN1CCN(CCCCOc2ccccc2-c2ccccc2)CC1` was tested, and the inhibition was 5.8%.
